About 330 (25%) of roughly 1,300 compounds were called active. Only a sample is shown. Potency and affinity values are given separately. A number with no mark means an inactive call. How the calls were made is not given here.
Test: MALME3 melanoma cell viability loss, dose response, orthogonal assay for MITF inhibitor project, CellTiter-Glo, cherry-picked (AID 493191)
Conditions: CellTiter-Glo luminescence, 24 h; series mostly up to 35 µM; activity change, negative = inhibition: at the top concentration

In order of falling “activity change, negative = inhibition” value:
1. COc1ccc(NC(=O)Nc2ccc(F)c(F)c2)c(OC)c1  18.8%
2. COc1ccc(-c2cc(-c3ccccc3O)[nH]n2)cc1OC  14.5%
3. COc1ccc(COC(=O)c2cc([N+](=O)[O-])ccc2N2CCOCC2)cc1F  11.2%
4. COc1ccc(NC(=O)NC(=O)c2ccccc2)cc1  10.3%
5. Cc1cccc(-c2nc(C#N)c(NCc3ccco3)o2)c1  10.1%
6. CC(C)c1ccc(/C=C2\SC(=S)N(CCC(=O)N3CCCCC3CCO)C2=O)cc1 (stereo unspecified)  9.88%
7. CCOC(=O)c1ccc(NC(=O)c2ccnn2C)cc1  7.79%
8. O=C(Cc1ccccc1)Nc1ccc(NC(=O)c2ccco2)nc1  7.46%
9. CC(=O)Nc1ccc(-c2nc3ccccc3o2)cc1  7.41%
10. COc1ccc(/C=N/Nc2ccccn2)cc1OC  7.25%
11. CCOc1ccc(C(=O)Nc2cccc(C(=O)O)c2C)cc1Cl  7.12%
12. COc1ccc(/C=C/c2cc(C(F)(F)F)on2)cc1  6.62%
13. CC1Cc2cc(-c3csc(N)n3)ccc2O1 (stereo unspecified)  6.44%
14. O=C(Nc1nc2ccsc2c(=O)s1)C1CCC1  6.31%
15. O=[N+]([O-])c1cccc(/C=N/Nc2ncc(Br)cn2)c1  6.28%
16. Cc1ccc(NC(=O)c2ccccc2)cc1  5.52%
17. c1ccc(Cc2cc(-c3ccccc3)on2)cc1  5.16%
18. Cc1ccc(NC(=O)c2cc(-c3cccs3)on2)cc1  4.72%
19. COc1cccc(/C=N/NC(=O)CN2CC(c3ccccc3)CC2=O)c1OC (stereo unspecified)  3.58%
20. N/C(=N\OC(=O)Cc1cccs1)c1ccccc1  3.27%
21. CCC(=O)Nc1cc(C(=O)OCC(=O)c2ccccc2Cl)ccc1C  1.33%
22. COc1ccc(NC(=O)c2cc(-c3ccccc3Cl)on2)cc1  1.29%
23. CCN1CCc2c(sc(NC(=O)c3ccc(S(=O)(=O)N4CCCC4)cc3)c2C(=O)NC)C1  0.364%
24. O=C(O)c1ccc(C(=O)Nc2ccc(F)cc2)cc1  -0.194%
25. CCCCNC(=O)Nc1ccc(C2SCCS2)cc1  -0.988%
26. O=C(Nc1ccc(Cl)cc1)Nc1cccc(C(=O)O)c1  -1.06%
27. O=C(NCCNc1ccccc1[N+](=O)[O-])c1cc(F)c(F)cc1Cl  -1.12%
28. O=C1c2ccccc2S(=O)(=O)N1Cc1nc2ccccc2s1  -1.34%
29. O=C(CCC(=O)c1ccc[nH]1)c1ccc(Cl)cc1  -1.41%
30. COC(=O)C1=C(CN2CCCc3ccccc32)NC(=O)NC1c1ccc(F)cc1 (stereo unspecified)  -1.92%
31. COc1ccc(-c2nc(-c3ccncc3)no2)cc1OC  -2.17%
32. COc1ccc2nc(C)cc(NCc3cccc(C(F)(F)F)c3)c2c1  -2.53%
33. N/C(CS(=O)(=O)c1ccccn1)=N\OC(=O)c1ccccc1Cl  -2.74%
34. Cc1cc2oc(=O)cc(C)c2cc1NC(=O)CCC(=O)O  -2.92%
35. CC(=O)Nc1cccc(-c2nnc(-c3ccccc3)o2)c1  -3.6%
36. O=C(NC1CCCCCC1)c1cc2ccccc2oc1=O  -3.85%
37. CN(C)c1ccc(C2=NOC(CN3C(=O)c4ccccc4S3(=O)=O)C2)cc1 (stereo unspecified)  -4.73%
38. O=C(Nc1ccccc1)C1Cc2ccccc2CN1C(=O)c1ccco1 (stereo unspecified)  -4.95%
39. COc1ccccc1NS(=O)(=O)c1cc(NC(=O)c2ccc(Cl)nc2)ccc1Cl  -5.32%
40. CN(c1ccc(O)cc1)c1nc(O)c(C2=c3ccccc3=NC2=O)s1  -6.42%
41. Fc1ccc(-c2nnc(-c3ccc(F)cc3)o2)cc1  -8.09%
42. CCOC(=O)c1ccc(NC(=O)c2ccc(C)c(S(=O)(=O)N3CCOCC3)c2)cc1  -8.59%
43. O=C(Nc1ccc2c(c1)OCCO2)c1ccoc1  -8.78%
44. O=C(COC(=O)c1ccc(F)c([N+](=O)[O-])c1)NC(=O)NCc1ccccc1  -8.85%
45. O=C(NC1CCCCC1)C(c1cccnc1)N(C(=O)CCl)c1cccc(Cl)c1 (stereo unspecified)  -10.9%
46. Cn1cccc1C(=O)NC(=O)COC(=O)c1ccc(S(C)(=O)=O)c([N+](=O)[O-])c1  -11.1%
47. Cc1ccc(C(=O)Nc2cnc3ccccc3c2)cc1  -11.4%
48. O=C(CSCC(=O)Nc1ccccc1)N/N=C/c1c(O)ccc2ccccc12  -12.1%
49. Cc1ccc2nc(-c3ccncc3)[nH]c2c1  -13.6%
50. Cc1[nH]nc(Nc2ccc(Br)cc2)c1[N+](=O)[O-]  -14.8%
51. COc1ccc2nc(C)cc(SCC(=O)N/N=C/c3ccc(O)cc3O)c2c1  -15.7%
52. Cn1cc(C(=O)N/N=C/c2c(O)ccc3ccccc23)ccc1=O  -16.5%
53. CCN(CC)CCNC(=O)c1ccc(NC(=O)c2cccc(S(=O)(=O)N3c4ccccc4CC3C)c2)cc1 (stereo unspecified)  -17.4%
54. CCOC(=O)COc1ccc2ccccc2c1/C=C/[N+](=O)[O-]  -18.2%
55. C=CCNc1nc(-c2ccccn2)nnc1-c1ccccc1  -18.7%
56. C=CCN1C(=O)S/C(=C\c2ccc(N3CCOCC3)cc2C)C1=O  -19.1%
57. CC(=C/c1ccco1)/C=N/N1CCN(c2ccccc2)CC1  -19.4%
58. Nc1nc2n[nH]nc2c(=O)[nH]1  -21.7%
59. Cc1ccc(-c2noc(-c3ccno3)n2)cc1  -24.2%
60. CSc1nc(N)n2nc(-c3ccccc3)cc2n1  -24.9%
61. CCn1c(/C=C/N(C)c2ccccc2)[n+](CC)c2ccc(Cl)cc21  -25.4%
62. CCOC(=O)c1ccc2c(c1)n(CC)c(/C=C/N(C)c1ccccc1)[n+]2CC  -27.6%
63. CN(CCC#N)C(=O)COC(=O)c1ccccc1C(=O)c1ccc(Cl)c([N+](=O)[O-])c1  -28.2%
64. O=C(Nc1nc2cc3c(cc2s1)OCO3)C1=COCCO1  -28.5%
65. COCCCn1[nH]c2c3c(ccc2c1=O)C(=O)c1ccccc1C3=O  -28.8%
66. C=CCSC(=S)NC1CCS(=O)(=O)C1 (stereo unspecified)  -29.3%
67. CCOc1ccc(NC(=O)c2ccccn2)cc1  -30.9%
68. CCSc1ccccc1C(=O)n1nnc2ccccc21  -31.2%
69. Cc1ccn2c(Nc3ccccc3)c(-c3ccccn3)nc2c1  -31.3%
70. Cc1c(C#N)c(NC(=O)CCl)n(Cc2ccc(F)cc2)c1C  -31.5%
71. O=[N+]([O-])/C=C\c1ccc(N2CCCC2)c(F)c1  -33.7%
72. C=CCn1c(C)cc(C(=O)Cn2ncc(Cl)c(Cl)c2=O)c1C  -34.7%
73. O=C(O)/C=C/C(=O)c1ccc2c(c1)CCc1ccccc1-2  -35.3%
74. O=C(CNc1ccc2ccccc2c1)N/N=C/c1ccc([N+](=O)[O-])o1  -35.4%
75. O=C(NC1CC1)C1CCN(S(=O)(=O)c2ccc(Cl)c([N+](=O)[O-])c2)CC1  -35.8%
76. Cc1ccccc1-n1ncc2c([N+](=O)[O-])cc([N+](=O)[O-])cc21  -38.6%
